Screening data from PubChem.
The list is not random: actives were taken first. Their share in the collection is about 2.8%.
POLI inh – DNA polymerase iota (human) inhibition. Pol iota fluorescent replication assay, 10 min. 390,000 compounds, 1% hits. Q9UNA4. Potency, µM (highest dose often 115 µM), for the others: at the highest dose activity, negative = inhibition, usual class: inhibitors; further: potency means the concentration at half of the fitted maximal effect
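Fluorescent replication assay read twice, at 0 min and 10 min after adding 50 nM (final) substrate. Enzyme (10 nM) and compounds were first incubated 15 min at room temperature; enzyme-free buffer wells were negative controls.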
Pol kappa inh-1 – DNA polymerase kappa (human) inhibition; Potency, µM (highest dose often 107 µM), inactives show at the highest dose activity, negative = inhibition, actives largely listed as inhibitors; purified Pol kappa, fluorescent DNA synthesis assay, 10 min; Q9UBT6; 400,000 compounds, 0.53% hits; further: potency means the concentration at half of the fitted maximal effect; on the % scale 0 is the no-effect control and ±100 the full control effect
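50 nM final substrate added after 15 min RT preincubation of 10 nM Pol kappa with compound; fluorescence read at 0 and 10 min.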
PI5P4Ka inh – PI5P4K alpha (human) kinase inhibition; 330,000 compounds, 1.2% hits; max response, %; P48426; AID 652105; PI5P4Kalpha enzyme, ADP-Glo luminescence, 60 min; stronger effect = lower value; active means max response of -50% or lower; inconclusive means between -30% and -50%; inactive means -30% or higher; further: value at the top dose of about 77 µM; on the % scale 0 is the no-effect control and ±100 the full control effect
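PI5P4Kalpha ADP-Glo assay; 5 microM ATP final; 60 min RT reaction; HEPES pH 7.4/EGTA/CHAPS, 5% DMSO; controls lacking substrate or enzyme; luminescent end-point.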
Pol beta inh-1 – DNA polymerase beta (human) inhibition; AID 485314; Pol beta primer extension/strand displacement, fluorescence kinetic; Potency, µM (doses to about 114 µM), for the others: top-dose activity change, negative = inhibition, most hits filed as inhibitors; 340,000 compounds, 1.3% hits; P06746; further: potency means the concentration at half of the fitted maximal effect; on the % scale 0 is the no-effect control and ±100 the full control effect
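Pol beta (10 nM) and compounds were preincubated 15 min at room temperature, then 50 nM substrate (final) started primer extension/strand displacement. Reads were taken at 0 and 10 min; concentration-response data were fitted to a four-parameter Hill equation.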
WRN helicase inh – inhibitors of human WRN helicase; WRN helicase unwinding, fluorescent forked duplex, kinetic; Potency, µM (titrated, usually from 114 µM), for inactives: top-dose activity change, negative = inhibition, most hits filed as inhibitors; 360,000 compounds, 0.46% hits; further: potency means the concentration at half of the fitted maximal effect; on the % scale 0 is the no-effect control and ±100 the full control effect; nearly all actives have a fitted effect of over 55% in size
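Kinetic fluorescence helicase assay: unwinding of a quenched forked DNA duplex (100 nM final) with 2 mM ATP final raises red fluorescence (525/598 nm). Compounds sat 15 min at room temperature with 20 nM WRN beforehand.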
Pol eta inh-1 – inhibitors of human DNA polymerase eta; Q9Y253; recombinant Pol eta, fluorescent DNA replication assay; Potency, µM (doses to about 114 µM), for inactives: at the highest dose activity change, negative = inhibition, most hits filed as inhibitors; 390,000 compounds, 1.2% hits; further: potency means the concentration at half of the fitted maximal effect; on the % scale 0 is the no-effect control and ±100 the full control effect
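Pol eta (10 nM) was preincubated with compounds for 15 min at room temperature, after which fluorescent replication substrate (50 nM final) was added to start the reaction. Fluorescence was read kinetically at 0 and 10 min.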
Pol beta inh-2 – Human Pol beta inhibitor hit validation | shares compounds with Pol beta inh-1 | Pol beta primer extension/strand displacement, fluorescence kinetic | Potency, µM, most hits filed as inhibitors | 250 compounds, 87% hits; calls by dose curve; further: potency means the concentration at half of the fitted maximal effect
Klenow counter – inhibits Klenow fragment polymerase in counter-screen. Klenow exo- polymerase counter-screen, fluorescent DNA substrate. shares compounds with Pol beta inh-1. activity change, negative = inhibition, % at 57.1 µM. 250 tested, under 10 active
HIV RT counter – counter-screen for DNA polymerase beta inhibitors: HIV-1 RT inhibition. shares compounds with Pol beta inh-1. HIV-1 RT polymerase activity, counter-screen. activity % (negative = inhibition, positive = activation), % at 57.1 µM. 250 tested, under 10 active. AID 540301
POLB inh gel – validation of human DNA polymerase beta inhibitors | shares compounds with Pol beta inh-1 | radiolabeled primer extension gel assay, phosphorimager | inhibition, % at 10 µM | 110 compounds, 91% hits | AID 540325;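 active means inhibition at 10 µM of 30% or more; inconclusive means no clear call, values can overlap the other calls; inactive means inhibition at 10 µM under 30%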
POLI cherry-pick – Confirm cherry-picked inhibitors of human polymerase iota; shares compounds with Pol kappa inh-1; Pol iota primer extension, TAMRA/BHQ fluorescence; Potency, µM, usual class: inhibitors; 1,500 compounds, 77% hits; further: potency means the concentration at half of the fitted maximal effect
Pol kappa inh-2 – Pol kappa (human) inhibition, cherry-pick confirmation; 920 compounds, 76% hits; Potency, µM, usual class: inhibitors; shares compounds with Pol eta inh-1; purified Pol-kappa, fluorescent strand-displacement substrate; further: potency means the concentration at half of the fitted maximal effect
Pol eta inh-2 – confirmation of human DNA polymerase eta inhibitors; shares compounds with Pol eta inh-1; AID 720502; Potency, µM, usual class: inhibitors; Pol eta primer extension, TAMRA/BHQ fluorescence, 10 min; 2,600 compounds, 64% hits; further: potency means the concentration at half of the fitted maximal effect
* marks the source's active call; other numbers are inactive results; u = inconclusive; x = not tested or not shown; [ ] = dose if it differs, or a comment. Unless noted, the call rests on the fitted dose curve; in most records, active means well fitted curve in the direction sought with a large enough effect; inconclusive means small, poorly fitted or top-dose-only effect, or another doubt; inactive means no such curve, though single readings can be large; an effect the other way counts as inactive or inconclusive.

SMILES	POLI inh	Pol kappa inh-1	PI5P4Ka inh	Pol beta inh-1	WRN helicase inh	Pol eta inh-1	Pol beta inh-2	Klenow counter	HIV RT counter	POLI cherry-pick	Pol eta inh-2	others
Cc1cc2c(=O)cc(-c3ccccc3)oc2c(C(=O)O)c1C	x	x	7	x	-4%[57.1 µM]	x	x	x	x	x	x
O=C(CSc1nc2ccccc2nc1Cc1ccc(Cl)cc1)N1CCCCC1	-10%	-10%[60.1 µM]	x	3%	x	-13%	x	x	x	x	x
COc1ccccc1NC(=O)C(=O)NCC(c1ccc2c(c1)OCO2)N1CCOCC1 (stereo not given)	19%	-7%[60.1 µM]	x	14%	x	-14%	x	x	x	x	x
O=C(O)CCc1ccc(-c2ccc(Br)cc2)n1-c1ccc(O)cc1	u	-2%	-7	2%	-8%	-7%	x	x	x	x	x
COc1cc(C=O)ccc1OCCOCCOc1ccc(Cl)cc1Cl	-1%	-10%	-1	x	-18%	-17%	x	x	x	x	x
Cc1ccc(C)c(NC(=O)c2cc(S(=O)(=O)N3CCCCCC3)ccc2F)c1	7%	-8%[60.1 µM]	x	10%	x	-14%	x	x	x	x	x
CCC1(C)NC(=O)N(CC(=O)Nc2sc3c(c2C(=O)OC)CCCCC3)C1=O (stereo not given)	10%	-9%	-18	19%	-20%[57.1 µM]	-7%	x	x	x	x	x
Cc1c(O)cc2c(c1O)C(=O)CC(c1ccc(O)cc1)O2 (stereo not given)	u	14µM*	-80*	1.3µM*	-8%[11.6 µM]	8.9µM*	5*	-20	27	x	u
CSc1ccccc1NC(=O)c1noc2c1CCC2	20µM*	u	x	10µM*	u	28µM*	32*	-10	3	67*	60*	POLB inh gel=93*
O=C(/C=C/c1ccco1)c1cccnc1	u	u	-27	-25%	u	14µM*	x	x	x	67*	30*
O=[N+]([O-])c1cc(Cl)ccc1N1CCCC1	43%	1%	4	8%	3%	-12%	x	x	x	x	x
O=C(N/N=C/c1ccco1)c1cccc(N2Cc3ccccc3C2)c1	10µM*	35µM*	-88*	13µM*	-20%[11.6 µM]	7.9µM*	16*	-14	20	42*	43*	Pol kappa inh-2=17*
CCn1c(SCC(=O)Nc2ccc(C)cc2Br)nnc1-c1nonc1NC(C)=O	14%	-16%	x	8%	x	-9%	x	x	x	x	x
CCn1c(C)cc(/C=C2/SC(=S)NC2=O)c1C	15%	-10%	-7	1%	-25%	-2%	x	x	x	x	x
COc1ccc(/C=C/C(=O)NCc2ccccn2)cc1	10%	-8%	4	33%	-2%	-7%	x	x	x	x	x
COc1ccc(/C=C2\SC(=S)N(C(Cc3ccccc3)C(=O)O)C2=O)cc1 (stereo not given)	-2%	-9%	3	-12%	u	4%	x	x	x	x	x
Cc1cc(C)n(-c2nc(Nc3ccccc3)nc(-n3nc(C)cc3C)n2)n1	-1%	-3%	x	10µM*	u	u	u	-37	23	x	u
Cc1nnc(NC(=O)COc2ccc3c(C)cc(=O)oc3c2)s1	u	-23%	u	20µM*	u	10µM*	22*	3	-4	60*	76*	POLB inh gel=96*
CCC1(CC)NC(=O)N(CC(=O)Nc2sc3c(c2C(N)=O)CCC3)C1=O	13µM*	u	-70*	16µM*	u	25µM*	28*	-20	-10	x	u	POLB inh gel=95*
Cc1cc(/C=C2\C(=N)N3N=C(c4ccco4)SC3=NC2=O)c(C)n1Cc1ccccc1	20µM*	50µM*	-62*	10µM*	u	22µM*	14*	-11	-13	x	43*	Pol kappa inh-2=17*
CN(C)S(=O)(=O)c1ccc2c(c1)N(CC(=O)Nc1ccc(F)cc1)C(=O)CS2	21%	-4%	x	-10%	x	-16%	x	x	x	x	x
CCOc1ccc(-n2c(SCC(=O)N3CCc4ccccc43)nnc2-c2c[nH]c3ccccc23)cc1	u	0%	6	1µM*	-24%[11.6 µM]	5.6µM*	1.4*	-10	26	30*	76*
CCn1c(CSc2nc3ccccc3[nH]2)nc2cc(C(=O)O)ccc21	u	-16%	x	-6%	-16%[57.1 µM]	-5%	x	x	x	x	x
COc1ccccc1NC(=O)CSc1nc2sc(C)c(C)c2c(=O)n1C	-45%	-13%	-2	45%	0%	-28%	x	x	x	x	x
Cc1nc2nc(NCc3cccc(Cl)c3)[nH]n2c(=O)c1Cc1ccccc1	-7%	-13%	x	5%	x	1%	x	x	x	x	x
COc1ccc(NC(=O)Cn2ncc(Cl)c(Cl)c2=O)cc1S(=O)(=O)N1CCOCC1	20µM*	45µM*	-78*	10µM*	u	7.1µM*	32*	-6	u	67*	76*	POLB inh gel=98*
